Experimental data taken from PubChem BioAssay AID720513 (Broad Institute, 2013).
Hit rate of the full screen: of about 2,100 compounds, about 480 (23%) were called active. Another 5% or so got no clear call; they are omitted.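 The calls were made as follows: active = fitted curve reaches 40% activation at or below the top valid concentration, in every replicate test; inconclusive = replicate tests disagree on the call; inactive = the rest, including activity in the opposite direction.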 Not all results are given here. Entries with a potency or affinity are not part of this list.

Test: activators raising PGC1a acetylation in cells, dose response, cell-based, cherry-picked samples, set 6 (AID 720513);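 also: cells made to overexpress flag tagged PGC1a plus GCN5 acetyltransferase by viral infection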
Details: U2OS PGC1a acetylation AlphaLISA, overnight, 0 = neutral, -100 = inhibitor control; series mostly up to 19.5 µM; activation (acetylation increase): at the top concentration

| Compound | activation (acetylation increase) |
| --- | --- |
| CC(C)Oc1ccc2nnnn2n1 | -8.35% (inactive) |
| CCCSCC(=O)Nc1ncc2c(n1)-c1ccccc1CC2 | -13.2% (inactive) |
| C[C@H]1CN([C@@H](C)CO)S(=O)(=O)c2ccc(C#CC3CCCCC3)cc2O[C@@H]1CN(C)Cc1cccnc1 | -61.9% (inactive) |
| O=C(c1ccco1)N1CCN(C(=O)N2c3ccccc3Sc3ccccc32)CC1 | 7.72% (inactive) |
| CCc1nc(SCC(=O)N2c3ccccc3Sc3ccccc32)c2ccccc2n1 | -8.97% (inactive) |
| O=c1[nH]c2ccccc2nc1/C=C/c1ccc(O)cc1 | 33.7% [at 10 µM] (inactive) |
| C[C@H]1CN([C@@H](C)CO)C(=O)c2cccc(NC(=O)Nc3ccc(F)cc3)c2O[C@@H]1CN(C)S(=O)(=O)c1cn(C)cn1 | -10.4% (inactive) |
| C[C@H](NS(=O)(=O)c1ccc2c(c1)OCCCO2)C(=O)N1CCN(Cc2ccccc2)CC1 | -16.9% (inactive) |
| COc1ccc2c(-c3ccccc3)cc(=O)[nH]c2c1 | 5.67% (inactive) |
| O=C(c1cc(-c2ccccc2)nc2ccccc12)N1N=C(C(F)F)CC1(O)C(F)F (centres undefined) | -4.21% (inactive) |
| C=CCn1c(SCC(=O)Nc2ccc(C(=O)O)cc2)nnc1-c1cccnc1 | -17.5% (inactive) |
| COc1ccc(NC(=O)N[C@@H]2C=C[C@@H](CC(=O)NCc3ccccn3)O[C@@H]2CO)cc1 | 8.22% (inactive) |
| COc1ccc(C2(NC(C)=O)CCN(C(=O)CCC(=O)O)CC2)cc1 | 0.064% (inactive) |
| CCN(C(=O)C1CC1)C1CCS(=O)(=O)C1 (centres undefined) | -3.69% (inactive) |
| CN(c1ncnc(N)c1[N+](=O)[O-])C1CCS(=O)(=O)C1 (centres undefined) | -8.48% (inactive) |
| COCC(=O)Nc1ccc2c(c1)OC[C@@H](C)N(C(=O)c1ccccn1)C[C@@H](C)[C@@H](OC)CN(C)C2=O | 16.6% (inactive) |
| CC1CCCCC1NC(=O)C1CCN(S(=O)(=O)N2CCOCC2)CC1 (centres undefined) | 27.5% (inactive) |
| C[C@H](CO)N1C[C@H](C)[C@@H](CN(C)CC2CC2)Oc2cc(-c3cccnc3)ccc2S1(=O)=O | -23.9% (inactive) |
| CCSc1nnc(NC(=O)CSC2=NCCS2)s1 | 1.43% (inactive) |
| COc1cccc(N2C(=O)CC(N3CCC(c4nc5ccccc5[nH]4)CC3)C2=O)c1 (centres undefined) | -0.89% (inactive) |
| O=C(Cc1ccncc1)NCC[C@H]1CC[C@@H](NC(=O)C2CC2)[C@H](CO)O1 | -0.064% [at 21 µM] (inactive) |
| CCOC(=O)C1=C(CNCc2ccc(C)cc2)NC(=O)NC1c1cc(C)ccc1C (centres undefined) | -10.4% (inactive) |
| CCN(CC)S(=O)(=O)c1cccc(-c2nnc(SCc3ncc(-c4ccccc4)o3)n2C)c1 | 13.4% (inactive) |
| NC(=O)NC(=O)Nc1ccccc1Cl | 9.99% (inactive) |
| Cc1nc2ccc(C(=O)Nc3ccccc3Cl)cc2s1 | 17% (inactive) |
| CCN(CC)C(=O)[C@H]1CC(CC(=O)NCc2cccc(C(F)(F)F)c2)C(=O)N2CCc3c([nH]c4ccccc34)[C@]12C (some centres undefined) | -31.4% (inactive) |
| CC(=O)Nc1ccc(S(=O)(=O)N2CCN(c3ccccn3)CC2)cc1 | -5.59% (inactive) |

| Compound | activation (acetylation increase) |
| --- | --- |
| O=C(CCNC(=O)C1CCN(S(=O)(=O)c2ccc(F)cc2)CC1)NCc1ccccc1Cl | -1.53% (inactive) |
| N#Cc1cc2c(=O)n3ccccc3nc2n(Cc2cccnc2)c1=O | 5.98% (inactive) |
| O=C1C2C3CCC(C3)C2C(=O)N1CNc1ccc(F)cc1 (centres undefined) | -2.1% (inactive) |
| O=c1cc(CSc2ccccn2)[nH]c(=O)[nH]1 | -18.7% (inactive) |
| Cc1nc2[nH]c(=O)c3c(n2n1)NC1=C(C(=O)CC(C)(C)C1)C3c1ccccc1 (centres undefined) | 14.3% [at 10 µM] (inactive) |
| O=[N+]([O-])c1ccc(Oc2cccc(F)c2)c2ccncc12 | -24.5% (inactive) |
| Cc1cccc(S(=O)(=O)N(C)C[C@@H]2OCc3cn(nn3)CCCC(=O)N([C@@H](C)CO)C[C@H]2C)c1 | -2.84% (inactive) |
| O=C(OCn1ncc(Cl)c(Cl)c1=O)c1ccc(C(F)(F)F)cc1 | -30.8% (inactive) |
| O=C(NC1CCCN(Cc2ccc(Cl)cc2)C1)c1ccccc1C(F)(F)F (centres undefined) | 19.9% (inactive) |
| CCc1nc(N)nc(N)c1-c1ccc(Cl)cc1 | -18.4% (inactive) |
| CCOC(=O)C1CCN(C2=NC(=O)/C(=C/c3ccc(O)cc3)S2)CC1 | -3.08% (inactive) |
| Cc1cccc2cc(CN(Cc3nnnn3Cc3ccco3)C3CCCC3)c3nnnn3c12 | 6.98% (inactive) |
| COc1cccc2c1C(CO)N1C(C#N)C3CC(C(=O)O)C(C1C2)N3C (centres undefined) | -55.3% (inactive) |
| Cc1cccc(-n2c(CNC(=O)c3cccc([N+](=O)[O-])c3C)n[nH]c2=S)c1 | 15.6% (inactive) |
| COc1cccc(N(CC(=O)N2CCN(Cc3ccccc3)CC2)S(C)(=O)=O)c1 | 23.1% (inactive) |
| CCC(C)(C)n1nnnc1C(c1cccnc1)N1CCCC(C)C1 (centres undefined) | 3.35% (inactive) |
| C[C@H](CO)N1C[C@H](C)[C@@H](CN(C)C(=O)C2CCCCC2)Oc2cc(C#Cc3ccncc3)ccc2S1(=O)=O | -89.9% (inactive) |
| Cc1cccc(N(CC(=O)NC(C)(C)C)C(=O)CNC(=O)c2cccs2)c1 | 17% (inactive) |
| O=C(Nc1ccc2c(c1)C(=O)N(c1ccccc1)C2=O)c1cccs1 | -23.8% (inactive) |
| O=C(CNC(=O)c1sc2ccccc2c1Cl)NCc1ccccc1 | 8.91% (inactive) |
| COc1ccc(NC(=O)/C(Cl)=C(/Cl)S(=O)Cc2ccccc2)cn1 (centres undefined) | -114% (inactive) |
| CN(C)C(=O)C[C@@H]1C=C[C@@H](NS(=O)(=O)c2ccccc2)[C@@H](CO)O1 | -4.45% (inactive) |
| CO[C@@H]1CN(C)C(=O)c2ccc(NC(=O)Nc3c(C)noc3C)cc2OC[C@H](C)N(CC2CC2)C[C@@H]1C | -2.51% (inactive) |
| CCS(=O)(=O)c1ccc(O)c(NC(=O)COc2ccc(Br)cc2)c1 | 5.32% (inactive) |
| O=C(CSc1nnnn1-c1ccc(F)cc1)NNC(=O)c1ccco1 | -9.31% (inactive) |
| CC(=O)Nc1ccc(NC(=O)c2cc(=O)c3ccccc3o2)cc1 | -0.676% (inactive) |
| Cc1cc(=O)[nH]c2c1c(C)nn2C1CCCC1 | -7.95% (inactive) |
